Screens (PubChem BioAssay)
GPR151 activ: activates the human receptor GPR151. Q8TDV0. PathHunter beta-arrestin GPR151 cells, luminescence. activation, % at 11.2 µM. actives 1% (n = 650,000). AID 1508602; in the data active = activation above about 4.9%
Target sequence (Q8TDV0 whole entry, looked up): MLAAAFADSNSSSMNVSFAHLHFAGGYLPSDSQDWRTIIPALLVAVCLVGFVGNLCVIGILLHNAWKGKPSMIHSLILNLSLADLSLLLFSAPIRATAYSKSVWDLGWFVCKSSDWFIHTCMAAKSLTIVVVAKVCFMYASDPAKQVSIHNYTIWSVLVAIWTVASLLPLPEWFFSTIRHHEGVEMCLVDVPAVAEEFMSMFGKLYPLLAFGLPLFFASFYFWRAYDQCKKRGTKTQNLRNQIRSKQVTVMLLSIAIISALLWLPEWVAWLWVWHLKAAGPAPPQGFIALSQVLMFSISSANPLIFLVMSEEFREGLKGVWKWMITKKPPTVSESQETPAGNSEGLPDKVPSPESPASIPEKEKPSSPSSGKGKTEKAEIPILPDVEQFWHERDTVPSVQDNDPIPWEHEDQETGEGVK
FBW7 activator: activators of human E3 ligase FBW7; AlphaScreen FBW7–phospho-cyclin E peptide binding, activator screen; normalized activity (activation), % at 26.1 µM; actives 0.13% (n = 650,000); in the data active = normalized activity above about 1.9%;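 also: purified mutant Fbw7 with reduced substrate affinity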
TEAD-YAP block: TEAD-YAP interaction inhibition | HEK-TIYL cells, TEAD-Gal4/YAP UAS-luciferase luminescence | inhibition, % at 9.12 µM | actives 1.4% (n = 640,000) | AID 1259422; in the data active = inhibition above about 32%
MITF inh: inhibitors of human MITF; O75030; AlphaScreen MITF homodimerization, bead proximity signal; inhibition, % at 2.6 µM; actives 0.91% (n = 650,000); AID 1259374; in the data active = inhibition above about 50%
GPR151 confirm: human GPR151 activation, confirmation screen | 6,700 tested, under 10 active | AID 1508609 | activation, % at 11.2 µM | GPR151 PathHunter beta-arrestin cells, luminescence, 90 min; % of EA-reagent control over plate median | shares compounds with GPR151 activ;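 active = mean percent activation across replicates above the confirmation screen cutoff of 4.91%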
GPR119 counter: counter-screen for GPR151 activators: effect on human GPR119. AID 1508611. actives 0.3% (n = 6,700). activation, % at 11.2 µM. shares compounds with GPR151 activ. GPR119 PathHunter beta-arrestin cells, luminescence, 90 min; 0 = compound-well median, 100 = enzyme-acceptor control;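 active = mean percent activation in the counterscreen above 29.09%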;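 also: counterscreen on off-target GPR119 to flag nonselective hits from the GPR151 activator screen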
Large screens that a line does not name were inactive (follow-up assays come after a bar, where shown). Hits are enriched below; roughly 3.5% of the tested compounds scored in any of these assays.

Cc1ccccc1CNC(=O)CN(c1cccc([N+](=O)[O-])c1)S(C)(=O)=O	GPR151 activ 6.4 | GPR151 confirm inactive | GPR119 counter inactive
O=C(CN1CC(=O)Oc2ccccc21)NCC1CCCO1 (stereo not drawn)	GPR151 activ 13 | GPR151 confirm inactive | GPR119 counter inactive
COc1ccc(C(/C=C2\N(C)c3ccccc3C2(C)C)C[N+](=O)[O-])cc1 (stereo not drawn)	none
Clc1ccc(CN2CCN(CC3CC4C=CC3C4)CC2)cc1 (stereo not drawn)	none
Cc1cnc(Cl)nc1NCc1ccccc1	GPR151 activ 5.6 | GPR151 confirm inactive | GPR119 counter inactive
O=C(NC(=S)Nc1ccc2c(c1)C(=O)OC2)c1cccnc1	none
CC(=O)Nc1ccc(OC(=O)N2CCC(C)CC2)cc1	GPR151 activ 5.3 | GPR151 confirm inactive | GPR119 counter inactive
CCOC(CNc1nc(OC)cc(OC)n1)(OCC)c1ccccn1	GPR151 activ 5.0 | GPR151 confirm inactive | GPR119 counter inactive
O=C(OCc1cccc([N+](=O)[O-])c1)c1cc(Cl)ccc1O	GPR151 activ 7.2 | GPR151 confirm inactive | GPR119 counter inactive
COCC(=O)N1CCN(CC(=O)c2ccco2)CC1	GPR151 activ 4.9 | GPR151 confirm inactive | GPR119 counter inactive
CCOC(=O)c1ccccc1NC(=O)CSc1n[nH]c(N)n1	none
O=C(CSc1c[nH]c2ccccc12)Nc1ccc2c(c1)OCO2	none
COc1ccc(C(=O)Nc2c(-c3cc(=O)oc4cc(C)ccc34)oc3ccccc23)cc1OC	none
Cc1ccccc1OCCCC(=O)Nc1nc(-c2ccccc2)cs1	GPR151 activ 7.1 | GPR151 confirm inactive | GPR119 counter inactive
C=CCNC(=O)c1cc(-c2ccncc2)nc2c(C)cc(C)cc12	none
CCOC(=O)C1CCCN(Cc2ccc(NC(C)=O)cc2)C1 (stereo not drawn)	none
O=C(CNCc1ccccc1)Nc1ccc(N2CCCC2)cc1	none
C/C(=N\NC(=O)c1nnn(-c2nonc2N)c1-c1cccc([N+](=O)[O-])c1)c1cccnc1	none
COc1cc(CNCc2cccc(OC)c2OC)cc(OC)c1	none
Cc1ccc(CN2CCN(Cc3ccc4nonc4c3)CC2CCO)cc1 (stereo not drawn)	none
COCCCNC(=O)c1ccc([N+](=O)[O-])cc1Cl	none
CC(C)c1ccc(CNC(=O)c2ccc([N+](=O)[O-])cc2)cc1	none
Cn1cccc1/C=C1\SC(=S)NC1=O	GPR151 activ 5.1 | GPR151 confirm inactive | GPR119 counter inactive
CC1=C/C(=C\c2c(O)[nH]c(=O)[nH]c2=O)C(C)=N1	none
CN(C)CCCN(CCCN(C)C)Cc1ccccc1[N+](=O)[O-]	none
CC(C)NC(=O)C1CCN(Cc2cnn(-c3ccccc3)c2-n2cccc2)CC1	none
Cc1ccc(N2CC(NC(=O)Nc3ncccc3C)CC2=O)cc1 (stereo not drawn)	GPR151 activ 5.9 | GPR151 confirm inactive | GPR119 counter inactive
O=C(Cc1ccccc1)NN1C(=O)CSC1=S	none
O=C1C(C=NCc2ccncc2)=C(O)c2ccccc21	none
CCOC(=O)CNC(=O)CSc1nnc(NC(=O)C(C)(C)C)s1	GPR151 activ 5.2 | GPR151 confirm inactive | GPR119 counter inactive
COc1ccc(S(=O)(=O)N2CCN(CC(=O)c3ccco3)CC2)cc1OC	GPR151 activ 12 | GPR151 confirm inactive | GPR119 counter inactive
CN1CCCc2cc(C(CN)N3CCCCC3)ccc21 (stereo not drawn)	GPR151 activ 6.7 | GPR151 confirm inactive | GPR119 counter inactive
CC1CN(CC(=O)NCc2cn3cccnc3n2)Cc2ccccc2O1 (stereo not drawn)	none
COc1cccn2c(C(=O)N3CCC3)c(C(F)(F)F)nc12	GPR151 activ 6.2 | GPR151 confirm inactive | GPR119 counter inactive
CCn1c2ccccc2c2cc(NC(=O)Cn3cnc4c3c(=O)n(C)c(=O)n4C)ccc21	GPR151 activ 6.1 | GPR151 confirm inactive | GPR119 counter inactive
CCN(CC)c1ccc(C(=O)Nc2sc3c(c2C#N)CCCCC3)cc1	GPR151 activ 5.1 | GPR151 confirm inactive | GPR119 counter inactive
COc1ccccc1C1(NC(=O)CCn2nc(C)cc2C)CCCC1	GPR151 activ 5.0 | GPR151 confirm inactive | GPR119 counter inactive
COCCNC(=O)/C(C#N)=C/c1cn(CCOc2ccccc2F)c2ccccc12	none
Cc1ccc2c(c1)/C(=C\c1ccc(Br)cc1)c1cc3ccccc3nc1-2	GPR151 activ 6.1 | GPR151 confirm inactive | GPR119 counter inactive
CNc1cc(-c2cnn(C)c2)nc(Nc2ccc(-n3nc(C)nc3C)cc2)n1	none
CC(=O)Nc1ccc(C(=O)CSc2nncn2C)cc1	GPR151 activ 9.6 | GPR151 confirm inactive | GPR119 counter inactive
Cc1cccc(C(=O)Nc2ccc(C)cc2[N+](=O)[O-])c1	none
COc1ccccc1Oc1nnnn1-c1ccc(C(=O)O)cc1	none
O=C(CCC(=O)OCc1ccc([N+](=O)[O-])cc1)OCc1ccc([N+](=O)[O-])cc1	GPR151 activ 5.5 | GPR151 confirm inactive | GPR119 counter inactive
CCOC(=O)N1CCN(c2c(NCCN3CCCC3)c(=O)c2=O)CC1	GPR151 activ 5.5 | GPR151 confirm inactive | GPR119 counter inactive
CCOC(=O)C(NCc1cccnc1)(NC(=O)c1ccc(OC)cc1)C(F)(F)F (stereo not drawn)	none
Cc1ccc(/C=C2\C(=O)NC(=S)N(c3cccc(Cl)c3)C2=O)o1	none
CC(C)c1c(-c2ccccc2)[n+](=O)c2c(n1[O-])CCCCC2	GPR151 activ 5.2 | GPR151 confirm inactive | GPR119 counter inactive
CN1CCCc2cc(C(CNC(=O)NC(C)(C)C)N(C)C)ccc21 (stereo not drawn)	none
Cc1n[nH]c(C)c1CCC(=O)O	GPR151 activ 4.9 | GPR151 confirm inactive | GPR119 counter inactive
CC(=O)c1ccc(NC(=O)CN2CCC(NC(=O)C(C)(C)C)CC2)cc1	none
CN1CCN(C(=O)c2ccc(-c3nc(NCc4cccc(C(F)(F)F)c4)c4ncn(C5CCCCC5)c4n3)cc2)CC1	GPR151 activ 5.0 | GPR151 confirm inactive | GPR119 counter inactive
